# From PubChem BioAssay
# VLA-4 inh: inhibition in human VLA-4 binding assay, primary screen, VLA-4 allosteric modulator project, MLPCN library, flow cytometry, VLA-4 expressing cells. ligand binding flow cytometry. inhibition, % (about 7 µM as worked out from the volumes in the protocol). Integrin alpha-4 (Homo sapiens), P13612. AID 2557, 2010. 330,000 compounds, 0.2% hits; in the data active means inhibition above about 50%
# Target sequence (P13612 whole entry, looked up): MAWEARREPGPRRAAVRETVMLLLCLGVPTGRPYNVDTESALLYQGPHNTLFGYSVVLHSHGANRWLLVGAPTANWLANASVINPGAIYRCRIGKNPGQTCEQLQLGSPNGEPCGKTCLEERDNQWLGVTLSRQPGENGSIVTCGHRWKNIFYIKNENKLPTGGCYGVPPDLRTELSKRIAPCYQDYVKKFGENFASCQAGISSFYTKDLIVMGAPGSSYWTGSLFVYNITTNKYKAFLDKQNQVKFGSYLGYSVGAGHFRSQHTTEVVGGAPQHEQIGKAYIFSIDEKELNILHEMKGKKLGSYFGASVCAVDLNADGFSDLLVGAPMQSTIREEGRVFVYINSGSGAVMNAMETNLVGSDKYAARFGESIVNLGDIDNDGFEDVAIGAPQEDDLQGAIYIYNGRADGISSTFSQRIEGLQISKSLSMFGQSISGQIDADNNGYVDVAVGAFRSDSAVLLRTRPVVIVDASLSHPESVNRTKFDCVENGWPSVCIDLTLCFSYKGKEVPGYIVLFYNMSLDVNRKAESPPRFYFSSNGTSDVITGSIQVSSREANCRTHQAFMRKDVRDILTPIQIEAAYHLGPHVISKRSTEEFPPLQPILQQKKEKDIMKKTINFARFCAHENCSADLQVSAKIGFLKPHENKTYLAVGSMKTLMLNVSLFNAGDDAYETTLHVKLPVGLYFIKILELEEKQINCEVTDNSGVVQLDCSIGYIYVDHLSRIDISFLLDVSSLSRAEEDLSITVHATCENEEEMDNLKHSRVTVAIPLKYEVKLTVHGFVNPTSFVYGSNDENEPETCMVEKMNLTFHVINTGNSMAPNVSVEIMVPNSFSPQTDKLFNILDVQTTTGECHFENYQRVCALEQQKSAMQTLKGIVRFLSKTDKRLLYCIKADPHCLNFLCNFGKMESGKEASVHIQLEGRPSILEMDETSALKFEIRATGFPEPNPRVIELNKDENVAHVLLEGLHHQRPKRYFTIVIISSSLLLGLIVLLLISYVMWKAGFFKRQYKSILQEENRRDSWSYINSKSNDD
# CHT allo act: CHT positive allosteric modulators, primary screen, cell-based, membrane potential dye, choline EC20 | High affinity choline transporter 1 (Homo sapiens), Q9GZV3 | CHT-expressing cells; hits give high values; LV-AA mutant CHT in HEK293 cells | B-score at 10 µM | 310,000 compounds, 0.49% hits | AID 488977, 2010;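 active means initial fluorescence not abnormally high and integrated response B-score, plate-corrected, over 3 SD above library mean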
# Platelet DG rel: inhibitors of platelet dense granule secretion, primary screen, cell-based, MLPCN, human platelets. inhibition, %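 (compounds screened at 7.5 µM in platelet-rich plasma)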. 300,000 compounds, 0.22% hits. human platelet-rich plasma, SFLLRN dense granule ATP release, luminescence;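 active means mean replicate score, as percent of positive control, at or above 50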
# HIF act: HIF pathway transcriptional activators, primary screen, cell-based, U2OS HRE-luciferase, luminescence. U2OS HRE-luciferase reporter; normalized: DMSO 0%, desferrioxamine 100%. activation, % at 7.5 µM (by protocol). 300,000 compounds, 0.32% hits;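 active means mean activation of at least 10% of the iron chelator positive control signal, with at least half of replicates also reaching 10%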
# CHT block: inhibitors of human choline transporter CHT. High affinity choline transporter 1 (Homo sapiens), Q9GZV3. CHT-expressing cells, membrane potential dye, choline response; hits give low values. B-score at 10 µM. 310,000 compounds, 0.86% hits. AID 488975, 2010;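 active means B-score over 3 SD under the library average, and starting fluorescence ratio not unusually high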;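 further: choline stimulus applied at its EC90 after an EC20 pre-addition; B-score computed on integrated fluorescence ratio after choline addition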
# AI-2 QS modul: Vibrio harveyi AI-2 quorum sensing modulators, primary screen, JMH597 strain, luminescence/OD600 ratio; 300,000 compounds, 0.4% hits; Vibrio harveyi JMH597 AI-2 luminescence/OD600 ratio, 9 h; hits give low values; strain lacks LuxN and CqsS sensors; 0 = neutral-control median; activity change, % at 7.5 µM; in the data active means activity change below about -75%, passing the limit was not always enough;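 further: luminescence divided by OD600 gain over 9 h not by final OD600 alone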
# VLA-4 allo CP: retest of VLA-4 allosteric modulators, confirmation, cell-based, cherry-picked plates, U937, HUTS-21 LIBS antibody. shares compounds with VLA-4 inh. inhibition, % at 6.7 µM. 1,300 compounds, 2% hits. U937 cells, HUTS-21 LIBS mAb binding, flow cytometry; LDV ligand present at threefold Kd; in the data active means inhibition above about 40%
# CHT block conf: CHT inhibitors, confirmation, cell-based, membrane potential dye, duplicate. CHT activity remaining % of control (hits give low values), % at 10 µM. shares compounds with CHT block. 2,400 compounds, 70% hits. CHT-expressing cells, choline membrane potential dye; LV-to-AA substituted CHT, HEK293 cells;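 active means choline transporter activity left, mean of duplicates at 10 µM, below buffer-only control mean minus 3 SD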;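 further: depolarization triggered by choline at its EC90 following an EC20 pre-addition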
# HEK293 MPD ctr: membrane potential effects in parental HEK293, counter-screen for CHT inhibitor project, cell-based, membrane potential dye; shares compounds with CHT block; choline response; active = decrease or increase beyond buffer ±3SD; membrane potential ratio readout (active if shifted either direction beyond buffer ±3SD; no single direction) at 10 µM; 2,400 compounds, 4% hits; AID 493222, 2011;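 further: parental cells lack the transporter so any hit is non-specific; ratio is peak minus trough fluorescence over baseline after EC90 choline challenge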
# CHT act confirm: CHT activators, confirmation, cell-based, membrane potential dye, duplicate; AID 504833, 2011; CHT-expressing cells, membrane potential dye fluorescence (FDSS); % of choline EC20–EC90 response window; HEK293 expressing CHT LV-AA mutant; choline added at its EC20; 2,500 compounds, 91% hits; activation, % at 10 µM; shares compounds with CHT allo act;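 active means primary screen active, with duplicate mean activation above negative control mean plus 3 SD, cut at about 11% in these data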
# HEK293 MP dye: membrane potential response in parental HEK293 cells, counter-screen for CHT activator project, cell-based, membrane potential dye; membrane potential dye fluorescence (FDSS); measured after EC20 choline addition; ratio readout change at 10 µM, hits read low; 2,500 compounds, 62% hits; AID 623908, 2012; shares compounds with CHT allo act;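 active means duplicate-averaged ratio beyond 3 SD from buffer wells, up or down, though filed actives are nearly all decreases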
# Numbers stand for hits; i = inactive; nt = no result shown. Hits are enriched below; roughly 2.2% of the tested compounds scored in any of these assays.
SMILES,VLA-4 inh,CHT allo act,Platelet DG rel,HIF act,CHT block,AI-2 QS modul,VLA-4 allo CP,CHT block conf,HEK293 MPD ctr,others
CCn1c(/C=N/Nc2ccc(C(=O)O)cc2)nc2ccccc21,i,6.3,i,i,i,i,i,nt,nt,CHT act confirm=44;HEK293 MP dye=-35
O=C(COc1ccccc1)Nc1ccccc1C(=O)NCc1ccco1,58,i,i,i,i,i,i,nt,nt,
O=C(Cn1nc(-c2ccccc2)ccc1=O)NCc1ccc(F)cc1,i,i,i,i,-6.3,i,nt,49%,i,
COc1ccc(CNC(=O)C2CCN(S(C)(=O)=O)CC2)c(OC)c1,52.9,i,i,i,i,i,i,nt,nt,
COc1cccc(CNC23CC4CC(CC(C4)C2)C3)c1OCc1ccccc1,i,i,i,i,i,i,nt,nt,nt,
C(#Cc1ccccc1)C[N+]1(CC#Cc2ccccc2)CCCC1,i,i,i,i,i,i,nt,nt,nt,
Cc1ccc2c([N+](=O)[O-])c(C)ccc2n1,51,i,i,i,i,i,i,nt,nt,
CN(Cc1ccco1)C(=O)CSc1nn2c(=O)c(C(C)(C)C)nnc2s1,i,nt,nt,nt,nt,nt,nt,nt,nt,
Cc1c(O)ccc(/C(Cc2ccc3ccccc3n2)=N\N)c1O,i,i,i,i,-5.88,i,nt,56.4%,i,
CCOc1cccc(C2CC(=O)Nc3cc(OC)c(OC)cc32)c1 (centres undefined),51,i,i,i,-6.7,nt,i,i,i,
Cc1cc(=O)cc(C)n1-c1ccc(F)cc1F,i,i,i,i,i,i,nt,nt,nt,
O=C(CSc1ccc2nnc(-c3cccnc3)n2n1)NCC1CCCO1 (centres undefined),i,i,i,i,i,i,i,nt,nt,CHT act confirm=11;HEK293 MP dye=i
CCN(C[C@H]1N[C@@](Cc2ccccc2)(C(=O)OC)[C@H]2C(=O)N(C)C(=O)[C@@H]12)C(=O)Nc1ccc(C)cc1,i,nt,nt,nt,nt,nt,nt,nt,nt,
CCc1cc2ccccc2nc1SCC(=O)Nc1cc(OC)c(OC)cc1C(=O)O,i,i,i,i,i,i,nt,nt,nt,
CC1(c2ccc(Cl)cc2)NC(=O)N(CC(=O)NCc2ccc(F)cc2)C1=O (centres undefined),i,i,i,i,i,i,nt,nt,nt,
CCCOc1ncnc2c1[nH]c1ccc(C)cc12,i,i,i,i,i,i,i,nt,nt,
CC(C)Cn1nc(C(=O)Nc2cccc(C(=O)NC3CC3)c2)c2ccccc2c1=O,i,nt,nt,nt,nt,nt,nt,nt,nt,
COc1ccc(C(=O)N(CCc2ccccc2)Cc2ccccc2)c(OC)n1,i,10,i,i,i,i,i,nt,nt,CHT act confirm=14;HEK293 MP dye=i
CCOc1ccc2[nH]c(C(=O)N/N=C/c3ccc(OC)cc3)cc2c1,56,i,i,i,i,i,i,nt,nt,
O=C(N/N=C/c1ccc(O)cc1O)c1ccc(NC(=O)C2CCCCC2)cc1,i,i,i,i,i,i,nt,nt,nt,
O=C(O)c1cccc(-c2ccc(/C=N/Nc3ccc([N+](=O)[O-])cc3)o2)c1,i,i,i,i,i,i,nt,nt,nt,
CCCN(CCC)CCN1C(=O)C2C(C(=O)Nc3cccc(SC)c3)C3C=CC2(O3)C1C(=O)NC1CCCCC1 (centres undefined),i,i,i,i,i,nt,nt,nt,nt,
Cc1ccc(NC(=O)c2cc(N3C(=O)CCC3=O)ccc2N2CCOCC2)cc1,i,i,i,i,i,i,nt,nt,nt,
O=C(Nc1cccc(F)c1)Nc1ccccn1,i,i,i,i,i,i,nt,nt,nt,
O=C(Nc1ccc(F)cc1F)c1ccc2nc(N3CCOCC3)sc2c1,i,i,i,i,-11,i,i,i,i,
SMILES,VLA-4 inh,CHT allo act,Platelet DG rel,HIF act,CHT block,AI-2 QS modul,VLA-4 allo CP,CHT block conf,HEK293 MPD ctr,others
COCCn1c(Cc2ccccc2)nnc1SCc1ccc([N+](=O)[O-])cc1,i,i,i,i,i,i,i,nt,nt,CHT act confirm=21;HEK293 MP dye=i
OCC1OC(n2cnc3c(NC4CCCCC4)ncnc32)C(O)C1O (centres undefined),i,i,i,i,-5.5,i,i,41%,i,
COC(=O)C1=C(C)NC(C)=C(C(=O)OCC2CCCO2)C1c1cccc(Br)c1 (centres undefined),i,i,i,i,i,i,nt,nt,nt,
O=C(O)c1cc(NC(=O)c2cccc(C(=O)Nc3cc(C(=O)O)cc(C(=O)O)c3)c2)cc(C(=O)O)c1,i,i,i,i,i,i,nt,nt,nt,
CC(NC(=O)NC1CCCCC1)c1ccc2c(c1)OCO2 (centres undefined),i,i,i,i,-6.7,i,i,66%,i,
CC(=O)c1c(C(=O)O)[nH]c(C(=O)O)c1C,i,i,i,i,i,i,nt,nt,nt,
Fc1ccccc1NC(=S)NNc1ncc(C(F)(F)F)cc1Cl,i,i,i,i,-8.1,i,nt,60%,i,
Nc1nc(SCC(=O)Nc2ccc3c(c2)OCO3)n[nH]1,i,i,i,i,-5.06,i,nt,i,i,
O=C(c1ccccc1)c1cc([N+](=O)[O-])ccc1N1CCOCC1,i,i,i,i,i,i,i,nt,nt,CHT act confirm=57;HEK293 MP dye=i
Oc1cccc(C=NCc2ccccc2)c1O,i,i,i,i,i,i,nt,nt,nt,
CCC1CCCCN1CCCNC(=O)c1ccc(N2CCOCC2)c(NS(=O)(=O)c2ccc(OC)cc2)c1 (centres undefined),i,i,i,i,-6.79,i,nt,42.3%,i,
COc1ccc(NC(=O)CCN2C(=O)c3cccc([N+](=O)[O-])c3C2=O)cc1,51,i,i,i,-11,nt,i,i,i,
